Test results from ChEMBL document CHEMBL3988442, “University of Dundee, Small-Polar-MMV Screening Library” (2021).
Among all 85,000 compounds or so, about 440 (0.52%) showed an effect of 50% or more. This excerpt belongs to a sample that is enriched for strong results.

Assay: In vitro enzyme assay to detect hydrolysis of chlorophenol red-beta-D-[…] directly proportional to the number of Toxoplasma stably expressing beta-galactosidase
Assay type: functional, organism-based, Toxoplasma gondii
Set-up: scale not given: in the data most compounds retested in dose-response had high values

CCn1ncnc1C(C)NC(=O)c1cc(Cl)ccc1F (centres undefined)
Percent Effect (50 µM): 1.166%

CCOCCCNC(=O)c1cn(CC)nc1C
Percent Effect (10 µM): 0.2391%

Cc1scc(-c2nnc(SCC(N)=O)n2C)c1C
Percent Effect (50 µM): -29.64%

COc1ccc(C(C)Nc2nc3c(C)nn(C)c3c(=O)n2C)cc1 (centres undefined)
Percent Effect (10 µM): 18.77%

O=C(Nc1ccccn1)NC1CCN(c2ccccc2OC(F)F)C1 (centres undefined)
Percent Effect (10 µM): 20.62%

CC(O)CN1CCN(C(=O)CN(C)C2CC2)CC1 (centres undefined)
Percent Effect (50 µM): 3.925%

NC(c1ccccc1)C1(CO)CCC1 (centres undefined)
Percent Effect (50 µM): 8.034%

CC(=O)Nc1nc(CC(=O)NCc2ccco2)cs1
Percent Effect (50 µM): -28.1%

O=C(NCCC1=CCCCC1)c1cc(-c2ccc(O)cc2)n[nH]1
Percent Effect (10 µM): 74.79%

CCn1nc(C)c2nc(C(C)C)nc(NCCc3ccc(O)cc3)c21
Percent Effect (10 µM): 48.01%

O=C(N1CCOCC1)[C@@]12CCO[C@@H]1CCN(C1CCOCC1)C2.O=C(O)C(F)(F)F
Percent Effect (10 µM): 86.48%

CC(C)COCCN1CCN(Cc2ccon2)CC1
Percent Effect (50 µM): 0.7264%

CC(C)c1cc(NC(=O)c2cccnc2)[nH]n1
Percent Effect (10 µM): 41.77%

CCC=C(C)C(=O)NCC(C)N1CCN(CC)CC1 (centres undefined)
Percent Effect (50 µM): 11.7%

CC(C)c1nsc(NCC2=COCCO2)n1
Percent Effect (50 µM): -1.035%

c1ccc(-c2cc[nH]n2)nc1
Percent Effect (50 µM): -7.989%

CCn1c(SCC(=O)O)nnc1C(C)NC(=O)c1ccc(Cl)cc1 (centres undefined)
Percent Effect (10 µM): 60.13%

COCCNc1nnc(-c2ccc(C)nc2)s1
Percent Effect (10 µM): 91.21%

COCCNC(=O)NC(C)CCc1ccc(O)cc1 (centres undefined)
Percent Effect (50 µM): -3.348%

O=C(c1ccc(COc2ccccc2Cl)o1)N1N=CCC1(O)C(F)(F)F (centres undefined)
Percent Effect (10 µM): 45.92%

O=C(NCc1c[nH]nn1)C1(Cc2ccccc2)CCC1
Percent Effect (50 µM): -1.868%

OC(c1ccccc1)C1CCNCC1 (centres undefined)
Percent Effect (50 µM): -7.409%

COCCC1(CO)CCCN(CC(N)=O)C1 (centres undefined)
Percent Effect (50 µM): 0.1422%

Cc1ccc(CNCCN2CCOCC2)s1
Percent Effect (50 µM): -0.4782%

CC1CCCCN1CCNC(=O)c1ccccn1 (centres undefined)
Percent Effect (50 µM): 1.645%

Cc1ccc(F)cc1S(=O)(=O)N1C[C@H](C2CC2)[C@@H](N)C1
Percent Effect (50 µM): 98.86%

CC(C)NC(=O)C1CN(C(=O)Cc2ccccc2)CC12CCOCC2 (centres undefined)
Percent Effect (10 µM): 0.09588%

CC(CNC(=O)c1cccc(OC(F)F)c1)N(C)C (centres undefined)
Percent Effect (50 µM): -0.9989%

Cc1cccc(NS(=O)(=O)c2cc(C(=O)O)oc2C)c1
Percent Effect (10 µM): -16.73%

O[C@@H]1CN(c2cnc3ccccc3n2)CC[C@H]1c1ccc2c(c1)OCO2
Percent Effect (10 µM): 20.57%

O=C(CN1CCNCC1)c1ccccc1Cl
Percent Effect (50 µM): -6.338%

NC1CCN(C(=O)C2(c3cccc(F)c3)CC2)CC1
Percent Effect (50 µM): 89.65%

COCCNC(=O)c1cc2cc(C)ccc2n1C
Percent Effect (50 µM): 2.035%

CCn1ccnc1C1CCCN(CCC(N)=O)C1 (centres undefined)
Percent Effect (50 µM): 24%

CS(=O)(=O)N[C@H]1CN(c2ccncc2F)C[C@@H]1C1CC1
Percent Effect (50 µM): 3.462%

COc1ccc(C2CCCN2c2cnccn2)c(OC)c1 (centres undefined)
Percent Effect (10 µM): -3.299%

Clc1cnn(CCN2CCN(C3CCNC3)CC2)c1 (centres undefined)
Percent Effect (50 µM): 12.09%

CN(CCN1CCCC1=O)C(=O)c1ncccc1Br
Percent Effect (50 µM): -6.361%

O=C(NC1CC1)C1CCCN1c1ccc2nnnn2n1 (centres undefined)
Percent Effect (50 µM): 14.68%

CN(CC(=O)N1CCOCC1)Cc1cc(Br)cs1
Percent Effect (50 µM): 6.245%

CCc1ccc(CN(CCO)Cc2nccn2C)nc1
Percent Effect (50 µM): 67.1%

Cn1cncc1C(N)CO (centres undefined)
Percent Effect (50 µM): -9.765%

COc1cccc(-c2noc(C3CCN(Cc4ccccc4F)C3)n2)c1.Cl (centres undefined)
Percent Effect (10 µM): 11.37%

CCn1nc(C)c2nc(C)nc(NCCCn3cccn3)c21
Percent Effect (10 µM): 20.67%

Cc1nnc2n1N=C(c1cccs1)CS2
Percent Effect (50 µM): -17.29%

CCCn1nc(C)cc1NC(=O)N1CCCC(C#N)C1 (centres undefined)
Percent Effect (50 µM): -0.4936%

CCCc1cc(=O)[nH]c(C(C)(N)CC)n1 (centres undefined)
Percent Effect (50 µM): 0.6774%

CNC(=O)NCc1cccnc1OC1CCCC1
Percent Effect (50 µM): 56.84%

Cc1cncc(C(=O)N2CCCCC2c2nc[nH]n2)c1 (centres undefined)
Percent Effect (10 µM): 2.456%

CN1CCN(Cc2nccn2C)[C@H]2CS(=O)(=O)C[C@H]21
Percent Effect (50 µM): 0.771%

NS(=O)(=O)c1cccnc1NC1CCc2ccccc21 (centres undefined)
Percent Effect (50 µM): 16.24%

COCCNc1cc(C)nn2cnnc12
Percent Effect (10 µM): 70.24%

Cc1cccc(C(=O)Nc2cccc(O)c2)n1
Percent Effect (50 µM): 0.8696%

O=C(CSc1nnnn1Cc1cccs1)NC1CC1
Percent Effect (50 µM): -25.88%

O=C(N1CCOCC1)[C@@]12CCO[C@@H]1CCN(C1CCCCC1)C2.O=C(O)C(F)(F)F
Percent Effect (10 µM): -8.917%

Cc1ccc(CC(=O)Nc2cc(C(C)C)n[nH]2)cn1
Percent Effect (10 µM): 86.76%

NCC(=O)Nc1cc(C(F)(F)F)c[nH]c1=O
Percent Effect (50 µM): -2.166%

NCCNC(=O)c1ccc(-c2ccc(Cl)cc2)s1
Percent Effect (50 µM): 89.1%

COCCNc1nnc(-c2cnc(C)cn2)s1
Percent Effect (10 µM): -7.364%

Cc1cc(C)c(C(=O)NC2CCCc3nc(N(C)C)ncc32)cc1C (centres undefined)
Percent Effect (10 µM): 19.3%

CCn1nc(C)c2nc(C(C)C)nc(NCC(C)O)c21 (centres undefined)
Percent Effect (10 µM): 75.76%

Cc1cccc(CNC(=O)C2CCCCC(=O)N2)c1 (centres undefined)
Percent Effect (50 µM): -7.628%

CC(O)c1cccc(Nc2nc(NCCO)c3ccccc3n2)c1 (centres undefined)
Percent Effect (10 µM): 12.45%

CS(=O)(=O)CCn1ccnc1-c1ccc(Cl)s1
Percent Effect (50 µM): -2.415%

CNCC1CCS(=O)(=O)C1 (centres undefined)
Percent Effect (50 µM): 7.416%

CC(O)CNCc1ccc(OCc2ccc3c(c2)OCCO3)cc1.Cl (centres undefined)
Percent Effect (10 µM): -0.2514%

COCCn1cnnc1CNc1cc(C)nc2c(C)c(C)nn12
Percent Effect (10 µM): -11.49%

CCS(=O)(=O)Nc1ccc(C(=O)NC2CC2)cc1
Percent Effect (50 µM): -14.67%

O=C(NC1CCCc2[nH]c(=O)ccc21)c1cc(Br)c[nH]1 (centres undefined)
Percent Effect (50 µM): 33.46%

NCCc1cc(-c2ccncc2)[nH]n1
Percent Effect (50 µM): 52.85%

Cc1ccc(CN(CCCn2ccnc2)Cc2c[nH]cn2)s1.O=C(O)CC(O)(CC(=O)O)C(=O)O
Percent Effect (10 µM): 27.23%

Cc1[nH]c2ccccc2c1-c1ccnc(N[C@@H](C)CO)n1
Percent Effect (10 µM): 58.12%

CC(C)NC(C1CCNCC1)[C@H]1C[C@H](O)C1 (some centres undefined)
Percent Effect (50 µM): 23.17%

CNc1ncc(C(=O)N2CCCC(Cc3ccccc3OC)C2)s1 (centres undefined)
Percent Effect (10 µM): 65.23%

Cc1ccc(NC(=O)CN2CCNCC2)c(C)c1
Percent Effect (50 µM): -5.303%

O=C(NC1CCc2ccc(F)cc21)c1c[nH]nn1 (centres undefined)
Percent Effect (50 µM): 10.36%

Cc1cncc(C(=O)N2CCCC2C(C)(C)O)c1 (centres undefined)
Percent Effect (50 µM): 98.37%

CCN(CC)Cc1nnnn1-c1ccccc1
Percent Effect (50 µM): 68.75%

CCCc1nc(NCCCn2ccnc2)c2c(n1)c(C)nn2CC
Percent Effect (10 µM): 67.95%

CCCc1nc(NCCCO)c2c(n1)c(C)nn2CC
Percent Effect (10 µM): 3.108%

NC(=O)c1ccccc1COC(=O)c1ccsc1
Percent Effect (50 µM): 4.513%

N#Cc1cc(F)c(S(=O)(=O)NCCN)c(F)c1
Percent Effect (50 µM): -7.913%

Cc1cc(NC(=O)COc2ccc3c(c2)OCO3)no1
Percent Effect (50 µM): 15.18%

CC(C)S(=O)(=O)N(C)C(=O)c1cc(Br)c2c(c1)OCO2
Percent Effect (50 µM): 10.61%

NCC(O)c1ccncc1 (centres undefined)
Percent Effect (50 µM): 1.266%

O=C(CSc1nnc(-c2ccccc2F)o1)NC1CC1
Percent Effect (50 µM): -13.11%

O=C([C@@H]1CCO[C@@H]2CCN(CC3CC3)C[C@H]21)N1CCCC1
Percent Effect (10 µM): -7.409%

CCOC(=O)CNC(=O)NCCc1ccc(OC)cc1
Percent Effect (50 µM): -17.09%

Cc1cc(NCCO)nc2ccccc12
Percent Effect (50 µM): -2.255%

Cc1cc(CNC(=O)CCCN2CCCCC2)ccn1
Percent Effect (50 µM): -5.389%

Cn1cc(CN(C(=O)c2ccc(O)c(Cl)c2)C2CC2)cn1
Percent Effect (10 µM): -12.14%

COc1ccc(CC#N)cc1S(C)(=O)=O
Percent Effect (50 µM): 54.15%

Cc1noc(C)c1S(=O)(=O)N(C)Cc1ccoc1
Percent Effect (50 µM): -13.17%

CCn1nc(C)c(NC(=O)c2cc(NC(=O)C3CC3)n(C)n2)c1C
Percent Effect (10 µM): 0.1763%

CCc1ccc(CN(CCCn2ccnc2)Cc2ccc(C)s2)o1.O=C(O)CC(O)(CC(=O)O)C(=O)O
Percent Effect (10 µM): 5.317%

Cn1cc(-c2cnc(N3CCCC3)nc2)cc1C(=O)O
Percent Effect (10 µM): -6.676%

CS(=O)(=O)N1CCN(C(=O)c2cnn3c2OCCC3)CC1
Percent Effect (10 µM): -9.448%

COC(=O)c1cnc(F)cn1
Percent Effect (50 µM): 53.27%

Cc1cc(C(=O)Nc2ccc(OCC(N)=O)cc2)on1
Percent Effect (50 µM): 12.73%

CNc1ncc2c(n1)CN(C1CC(C)(C)NC(C)(C)C1)C2=O
Percent Effect (10 µM): -1.01%

CCC(OC)C(=O)N1CC(Oc2ccccc2F)C1 (centres undefined)
Percent Effect (50 µM): -7.864%

Cc1nn(C)c2c(=O)n(Cc3ccc(C#N)cc3)nnc12
Percent Effect (10 µM): 39.12%

C[S+]([O-])c1nncn1Cc1cccc2cccnc12 (centres undefined)
Percent Effect (50 µM): -6.749%

CNCc1ccc(OCc2ccc3c(c2)OCCO3)cc1.Cl
Percent Effect (10 µM): 14.53%

O=c1cc(Cn2ccnc2)nc2n1CCCN(Cc1ccco1)C2
Percent Effect (10 µM): -0.8368%

COc1cccc(CO)c1C
Percent Effect (50 µM): -13.36%

CCOC(=O)NC1CCC(NC(=O)C2CCC2)CC1 (centres undefined)
Percent Effect (50 µM): 0.5853%

c1ccc(C2=NOC3(CCN(Cc4c[nH]c5ccccc45)CC3)C2)cc1
Percent Effect (10 µM): 73.52%

Cc1cc(NC(=O)c2ccc(S(C)(=O)=O)cc2)no1
Percent Effect (50 µM): 1.537%

Fc1ccc(CN2CCCC2Cn2cccn2)c2ncccc12 (centres undefined)
Percent Effect (10 µM): 4.2%

CC(=O)Cc1ccn(C(C)C)n1
Percent Effect (50 µM): -14.04%

Cc1nc(C)c(CNC(=O)c2ccnnc2)s1
Percent Effect (50 µM): -0.5239%

c1cc(SCCOCC2CCCO2)ccn1 (centres undefined)
Percent Effect (50 µM): 73.14%

Cc1ccc(CN(CC(=O)N2CCNC2=O)C(C)C)s1
Percent Effect (50 µM): -25.32%
